Measurements published in PubChem BioAssay.
Unmarked numbers belong to inactive results. Activity calls are given as the source filed them. Cut-off read from the data, not from the text of the source: active = fold change permeability below about 0.7 or above about 1.3; inactive = in between.

Test: modulators of brain endothelial barrier permeability, primary screen, cell-based, FITC-avidin fluorescence, HTS (AID 1963498); note: test concentration not given here
Details: actives lie on both sides

Row | SMILES | fold change permeability
1 | NC(=O)c1ccccc1 | 1.2
2 | CCN(CC)C(=S)SSC(=S)N(CC)CC | 1.7 (active)
3 | COC(=O)C(N)Cc1ccc(Cl)cc1 (centres undefined) | 1.1
4 | O=C(O)C1=CCCNC1 | 1
5 | Cn1cc(C2=C(c3ccc(Cl)cc3Cl)C(=O)NC2=O)c2ccccc21 | 3.6 (active)
6 | CCCC1O[C@@H]2C[C@H]3[C@@H]4CCC5=CC(=O)C=C[C@]5(C)[C@H]4[C@@H](O)C[C@]3(C)[C@]2(C(=O)CO)O1 (some centres undefined) | 1.1
7 | CC(C)(C)c1ccc(C(=O)CCCN2CCC(OC(c3ccccc3)c3ccccc3)CC2)cc1 | 1.6 (active)
8 | OC(CCN1CCCCC1)(c1ccccc1)C1CC2C=CC1C2 (centres undefined) | 1.1
9 | NC(N)=S | 1.3 (active)
10 | CN(C)CCc1c[nH]c2ccc(Cn3cncn3)cc12 | 1
11 | CCCCCOC(=O)Nc1nc(=O)n([C@@H]2O[C@H](C)[C@@H](O)[C@H]2O)cc1F | 1.4 (active)
12 | CC(C)(CN1C(=O)C(Cl)=C(Cl)C1=O)CN1C(=O)C(Cl)=C(Cl)C1=O | 1.1
13 | O=C1CN2Cc3c(ccc(Cl)c3Cl)N=C2N1 | 1.1
14 | Nc1nc(N)c2nc(-c3ccccc3)c(N)nc2n1 | 1.4 (active)
15 | Nc1nc2c(c(=O)[nH]1)C[C@@H](CCc1ccc(C(=O)N[C@@H](CCC(=O)O)C(=O)O)cc1)CN2 | 0.9
16 | Nc1nc(-c2ccccc2)c(Br)c(=O)[nH]1 | 1.7 (active)
17 | CC[C@H](NC(=O)c1c(O)c(-c2ccccc2)nc2ccccc12)c1ccccc1 | 1.1
18 | NC(=Nc1ccccc1)NC(=O)c1nc(Cl)c(N)nc1N | 1.2
19 | O=C(O)[C@H]1NCCC[C@H]1C(=O)O | 1
20 | O=C(CCCN1CCC(O)(c2cccc(C(F)(F)F)c2)CC1)c1ccc(F)cc1 | 1.6 (active)

Row | SMILES | fold change permeability
21 | C=CCN1CCc2c(cc(O)c(O)c2Br)[C@@H](c2ccccc2)C1 | 1
22 | CC(C)NCC(O)c1ccc(NS(C)(=O)=O)cc1 (centres undefined) | 0.7 (active)
23 | N=c1c[n+](N2CCOCC2)[n-]o1 | 0.8
24 | NC(=O)c1sc(-c2ccsc2)cc1N | 0.9
25 | COc1ccc2c(c1)c(CC(=O)O)c(C)n2Cc1ccc(Cl)cc1 | 1
26 | CN1CCC(=C2c3ccccc3C=Cc3ccccc32)CC1 | 1.1
27 | CC(=O)[C@@]1(O)CC[C@H]2[C@@H]3CCC4=CC(=O)CC[C@]4(C)[C@H]3CC[C@@]21C | 1
28 | COc1cc(/C=C/C(=O)N2CCC=CC2=O)cc(OC)c1OC | 1
29 | CCN1CCCC1CNC(=O)c1cc(S(=O)(=O)CC)c(N)cc1OC (centres undefined) | 0.7 (active)
30 | CN(C)CCCc1cc(C(=O)Nc2ccc(-c3ccncc3)cc2)ccc1O | 1
31 | O=C(CCNNC(=O)c1ccncc1)NCc1ccccc1 | 0.8
32 | c1ccc(-c2ccccn2)nc1 | 1
33 | C=CCc1ccccc1OCC(O)CNC(C)C (centres undefined) | 1.2
34 | NCCCC(N)(C(=O)O)C(F)F (centres undefined) | 0.8
35 | O=NN(CCCl)C(=O)NCCCl | 1
36 | Nc1cc(Cl)c(NC2=NCCN2)c(Cl)c1 | 1
37 | CN[C@H](CC(=O)O)C(=O)O | 0.8
38 | CC(C)c1nc(N(C)S(C)(=O)=O)nc(-c2ccc(F)cc2)c1/C=C/[C@@H](O)C[C@@H](O)CC(=O)O | 0.9
39 | Cc1ccc(N(CC2=NCCN2)c2cccc(O)c2)cc1 | 1.1
